Shown are actives, neighbours in structure and some others; about 2.4% of the full set was active somewhere.
ADAM10 inh = inhibitors of human ADAM10 | inhibition, % at 7 µM | actives 0.62% (n = 370,000) | recombinant ADAM10, EDANS/DABCYL FRET peptide cleavage, 3 h | AID 720582;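 active = inhibition above a per-campaign cutoff equal to the mean of compounds falling between control-based bounds plus 3 SD, cut at about 20% in these data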;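 also: 0% = DMSO wells while the 100% control is not disclosed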
A3A deaminase = inhibitors of human APOBEC3A DNA deaminase; P31941; actives 0.41% (n = 330,000); AID 493011; recombinant A3A, FAM/TAMRA ssDNA deamination fluorescence; inhibition, % at 20 µM;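 active = at least 40% inhibition at 20 µM here, with at most 30% in a related deaminase screen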;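 also: plate controls were A3A with DMSO for no effect and wells lacking A3A enzyme for full effect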
Target sequence (P31941 whole entry, looked up): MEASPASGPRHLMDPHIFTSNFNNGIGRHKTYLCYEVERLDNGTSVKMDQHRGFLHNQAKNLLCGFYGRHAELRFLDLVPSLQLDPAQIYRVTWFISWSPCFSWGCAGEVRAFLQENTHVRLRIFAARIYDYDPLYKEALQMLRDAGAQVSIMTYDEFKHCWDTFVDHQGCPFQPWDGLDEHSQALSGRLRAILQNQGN
APOBEC3G inh = APOBEC3G (human) deaminase inhibition; Q9HC16; recombinant A3G, ssDNA deamination FAM/TAMRA fluorescence; inhibition, % at 20 µM; actives 0.28% (n = 330,000);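 active = inhibition of at least 40% at 20 µM, with no more than 30% in the related APOBEC3A deaminase screen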;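 also: plate controls were DMSO wells with A3G for no effect and wells lacking A3G enzyme for full effect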
ADAM17 inh = inhibitors of human ADAM17. actives 0.83% (n = 370,000). inhibition, % at 6.95 µM. P78536. recombinant ADAM17, EDANS/DABCYL FRET peptide cleavage;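 active = inhibition above the mean of compounds lying between control limits plus 3 SD, set per campaign, cut at about 8.5% in these data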;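 also: 0% = DMSO-only wells as the low control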
NRP1-CendR mod = modulators of CendR peptide binding to human neuropilin-1 | FAM-RPARPAR peptide binding to NRP-1, fluorescence polarization | inhibition, % at 25 µM | actives 0.85% (n = 360,000) | AID 602438;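 active = inhibition or corrected inhibition above about 18%, plus a signal ratio from 0.5 to 1.5, limit read from the data, passing the limit was not always enough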
ADAM10 confirm = confirmation of inhibitors of human ADAM10. ADAM10 QFRET peptide cleavage, EDANS fluorescence. inhibition, % at 6.95 µM. AID 743208. actives 1% (n = 2,100). shares compounds with ADAM10 inh;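 active = inhibition above about 20% chosen separately for each screening run, limit read from the data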;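 also: 0% = DMSO wells and 100% = marimastat wells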
ADAM17 ctr = ADAM17 inhibition, counter-screen for ADAM10 exosite hits; inhibition, % at 6.95 µM; ADAM17 QFRET peptide cleavage, EDANS fluorescence; actives 0.5% (n = 2,100); shares compounds with ADAM10 inh;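 active = mean triplicate inhibition above the solvent-only control wells' mean plus 3 SD, cut at about 12% in these data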;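 also: 0% = DMSO wells and 100% = marimastat wells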
ADAM10 ctr = inhibits human ADAM10 in ADAM17 exosite counter-screen. shares compounds with ADAM17 inh. recombinant ADAM10, EDANS/DABCYL FRET peptide cleavage, 3 h. inhibition, % at 6.95 µM. actives 47% (n = 2,900);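 active = mean inhibition over the triplicate runs exceeds the activity threshold set in the earlier primary screen, cut at about 20% in these data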;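 also: 0% = DMSO wells and 100% = marimastat wells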
ADAM17 confirm = confirmation of inhibitors of human ADAM17. shares compounds with ADAM17 inh. recombinant ADAM17, EDANS/DABCYL QFRET peptide cleavage. inhibition, % at 6.95 µM. actives 65% (n = 2,900). AID 743257;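 active = mean inhibition across replicates above the hit cutoff set in the primary screen, cut at about 8.5% in these data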;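 also: 0% = DMSO wells and 100% = marimastat wells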
* = called active by the depositor; / = no result given.

SMILES	ADAM10 inh	A3A deaminase	APOBEC3G inh	ADAM17 inh	NRP1-CendR mod	ADAM10 confirm	ADAM17 ctr	ADAM10 ctr	ADAM17 confirm
O=C(OCc1ccccc1)[C@H](Cc1ccccc1)NC(=O)[C@@H]1CC=C[C@@H]2CCN(Cc3ccccc3)C(=O)[C@@H]21	12	/	/	5	/	/	/	/	/
COc1ccc(C(=O)OCCCN(C)C2CN(Cc3cn(Cc4ccccc4C(F)(F)F)nn3)S(=O)(=O)C2)cc1OC (centres undefined)	13	/	/	5	/	/	/	/	/
Cc1ccc(NC(=O)CSc2nn(-c3ccc(Cl)cc3)c(=S)s2)cc1S(=O)(=O)N(C)C	25*	0	-5	9.8*	-10	9	3	28*	20*
O=S(=O)(Nc1ccc(C(O)(C(F)(F)F)C(F)(F)F)cc1)c1cccc2ccccc12	34*	/	/	11*	-6	0	0	40*	21*
CCc1cccc(CC)c1NC(=O)COC(=O)CC1c2ccccc2CCN1S(=O)(=O)c1ccc(F)cc1 (centres undefined)	23*	-2	-7	14*	-7	2	0	6	2
CCOc1cc(/C=C/c2ccc3cccc([N+](=O)[O-])c3n2)cc(Cl)c1O	25*	1	-6	15*	-3	0	1	11	5
O=C(O)c1nn(CCOc2cccc(Br)c2)c(=O)c2ccccc12	21*	-4	-10	11*	8	1	0	9	6
CN(C)CCCNC(=O)c1c(N)[nH]c(C(=O)c2ccc(Br)cc2)c1-c1ccc(Br)cc1	-16	/	/	-3	/	/	/	/	/
Cc1ccc(S(=O)(=O)N2CCC(=O)N([C@H](COC(=O)Nc3ccccc3)Cc3ccccc3)CC2)cc1	20*	/	/	8.9*	-1	3	1	19	13*
COC(=O)C1=C(C)N(C)C(=NCc2ccc(OC)cc2)NC1c1cccc(F)c1 (centres undefined)	0	/	/	1	/	/	/	/	/
CC1(Cc2ccc(C(F)(F)F)o2)C(=O)Nc2cc(-c3ccc(F)cc3F)ccc21 (centres undefined)	45*	/	/	13*	5	11	3	44*	24*
COc1ccc(OCC2CN(Cc3ccccc3)S(=O)(=O)CCO2)cc1 (centres undefined)	-4	/	/	2	/	/	/	/	/
C=CCCC[C@H]1OC(=O)[C@H](C)NC(=O)[C@H](C(C)C)NC(=O)[C@@H]2CCCN2C(=O)[C@H](Cc2ccccc2)OC(=O)[C@@H](C(C)C)N(C)C(=O)[C@H](C(C)C)NC(=O)C1(C)C	9	/	/	-2	/	/	/	/	/
CCCC[C@H](C(=O)N(CC)c1ccccc1)[C@@H](O)c1ccc(Cl)cc1	10	/	/	3	/	/	/	/	/
CCOC(=O)CSc1nc2c(sc(=S)n2-c2ccccc2OC)c(=O)n1-c1ccccc1OC	13	0	-5	4	4	/	/	/	/
O=C(NC(=S)Nc1ccc(S(=O)(=O)Nc2nccs2)cc1)c1ccc(F)c(F)c1	24*	-3	-5	11*	9	4	1	12	6
O=[N+]([O-])c1ccc(O)c(/C=N/Nc2ccccn2)c1	24*	/	/	30*	-2	29*	31*	48*	54*
COc1ccc(COCC(O)CN(Cc2ccco2)Cc2ccccc2O)cc1 (centres undefined)	2	0	-2	0	14	/	/	/	/
Oc1ccccc1C=NN1CCN(Cc2ccccc2)CC1	0	/	/	1	/	/	/	/	/
O=C(NC1CCC1)c1ccc(C#CC2CC2)c[n+]1[O-]	-11	/	/	-5	/	/	/	/	/
O=[N+]([O-])c1ccc(-c2nc(Nc3cccc(O)c3)c3ccccc3n2)cc1	31*	-1	-7	13*	-3	6	2	34*	17*
C[C@@H]1CN([C@H](C)CO)C(=O)c2cc(NC(=O)Nc3ccc(C(F)(F)F)cc3)ccc2O[C@H]1CN(C)S(=O)(=O)c1cccs1	29*	-4	-10	13*	-4	4	2	49*	33*
CCOc1ccc(-n2c(SCC(=O)Nc3ccc(S(=O)(=O)Nc4nccs4)cc3)nnc2-c2ccc(C(C)(C)C)cc2)cc1	22*	/	/	12*	/	12	3	40*	21*
